Platelet DG rel: inhibitors of platelet dense granule secretion, primary screen, cell-based, MLPCN, human platelets; human platelet-rich plasma, SFLLRN dense granule ATP release, luminescence; inhibition, %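 (compounds screened at 7.5 µM in platelet-rich plasma)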; hit rate 0.22% among 300,000;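 active = mean replicate score, as percent of positive control, at or above 50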
CHT inh: inhibitors of human choline transporter CHT; hit rate 0.86% among 310,000; CHT-expressing cells, membrane potential dye, choline response; hits give low values; B-score at 10 µM;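 active = B-score over 3 SD under the library average, and starting fluorescence ratio not unusually high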;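 also: choline stimulus applied at its EC90 after an EC20 pre-addition; B-score computed on integrated fluorescence ratio after choline addition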
CHT allo act: CHT positive allosteric modulators, primary screen, cell-based, membrane potential dye, choline EC20; High affinity choline transporter 1 (Homo sapiens), Q9GZV3; CHT-expressing cells; hits give high values; LV-AA mutant CHT in HEK293 cells; B-score at 10 µM; hit rate 0.49% among 310,000; AID 488977, 2010;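 active = initial fluorescence not abnormally high and integrated response B-score, plate-corrected, over 3 SD above library mean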
HIF activator: HIF pathway transcriptional activators, primary screen, cell-based, U2OS HRE-luciferase, luminescence | hit rate 0.32% among 300,000 | U2OS HRE-luciferase reporter; normalized: DMSO 0%, desferrioxamine 100% | activation, % at 7.5 µM (by protocol);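 active = mean activation of at least 10% of the iron chelator positive control signal, with at least half of replicates also reaching 10%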
AI-2 QS mod: Vibrio harveyi AI-2 quorum sensing modulators, primary screen, JMH597 strain, luminescence/OD600 ratio; Vibrio harveyi JMH597 AI-2 luminescence/OD600 ratio, 9 h; hits give low values; strain lacks LuxN and CqsS sensors; 0 = neutral-control median; activity change, % at 7.5 µM; hit rate 0.4% among 300,000; in the data active = activity change below about -75%, passing the limit was not always enough;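 also: luminescence divided by OD600 gain over 9 h not by final OD600 alone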
VLA-4 inh: inhibition in human VLA-4 binding assay, primary screen, VLA-4 allosteric modulator project, MLPCN library, flow cytometry, VLA-4 expressing cells; Integrin alpha-4 (Homo sapiens), P13612; ligand binding flow cytometry; inhibition, % (about 7 µM as worked out from the volumes in the protocol); hit rate 0.2% among 330,000; in the data active = inhibition above about 50%
Target sequence (P13612 whole entry, looked up): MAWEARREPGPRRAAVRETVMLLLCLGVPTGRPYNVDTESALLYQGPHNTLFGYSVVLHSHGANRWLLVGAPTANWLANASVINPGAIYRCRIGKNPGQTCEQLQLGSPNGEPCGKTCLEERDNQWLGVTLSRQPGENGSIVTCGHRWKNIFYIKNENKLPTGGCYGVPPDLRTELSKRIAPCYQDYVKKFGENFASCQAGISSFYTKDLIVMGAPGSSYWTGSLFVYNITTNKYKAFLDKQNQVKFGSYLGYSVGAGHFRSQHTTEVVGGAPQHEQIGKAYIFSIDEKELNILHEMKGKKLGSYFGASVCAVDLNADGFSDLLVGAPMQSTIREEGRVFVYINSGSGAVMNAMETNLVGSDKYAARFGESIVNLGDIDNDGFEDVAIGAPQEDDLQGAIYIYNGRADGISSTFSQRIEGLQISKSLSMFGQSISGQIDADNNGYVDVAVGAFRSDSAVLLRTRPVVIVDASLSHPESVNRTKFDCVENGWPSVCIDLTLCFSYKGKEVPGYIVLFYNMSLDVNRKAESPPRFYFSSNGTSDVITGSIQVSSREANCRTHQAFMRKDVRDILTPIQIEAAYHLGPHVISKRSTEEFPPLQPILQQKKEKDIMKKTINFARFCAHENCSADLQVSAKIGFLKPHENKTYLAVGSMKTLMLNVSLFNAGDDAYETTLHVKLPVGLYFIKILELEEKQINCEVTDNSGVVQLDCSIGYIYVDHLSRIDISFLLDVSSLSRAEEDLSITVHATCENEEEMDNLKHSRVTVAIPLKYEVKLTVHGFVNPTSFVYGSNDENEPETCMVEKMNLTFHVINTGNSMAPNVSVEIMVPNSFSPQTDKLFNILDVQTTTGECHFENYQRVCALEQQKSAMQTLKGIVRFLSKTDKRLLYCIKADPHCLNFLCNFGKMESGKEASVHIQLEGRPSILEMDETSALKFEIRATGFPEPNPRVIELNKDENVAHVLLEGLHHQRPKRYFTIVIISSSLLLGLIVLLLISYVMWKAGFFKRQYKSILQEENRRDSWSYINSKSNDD
CHT inh conf: CHT inhibitors, confirmation, cell-based, membrane potential dye, duplicate. shares compounds with CHT inh. CHT-expressing cells, choline membrane potential dye; LV-to-AA substituted CHT, HEK293 cells. CHT activity remaining % of control (hits give low values), % at 10 µM. hit rate 70% among 2,400. AID 493221, 2011;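 active = choline transporter activity left, mean of duplicates at 10 µM, below buffer-only control mean minus 3 SD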;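 also: depolarization triggered by choline at its EC90 following an EC20 pre-addition; 0% = hemicholinium-3 full block and 100% = buffer-only control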
HEK293 MPD ctr: membrane potential effects in parental HEK293, counter-screen for CHT inhibitor project, cell-based, membrane potential dye | shares compounds with CHT inh | membrane potential ratio readout (active if shifted either direction beyond buffer ±3SD; no single direction) at 10 µM | choline response; active = decrease or increase beyond buffer ±3SD | hit rate 4% among 2,400;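 also: parental cells lack the transporter so any hit is non-specific; ratio is peak minus trough fluorescence over baseline after EC90 choline challenge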
* hit, by the source's call; i = inactive; . = no result given. Sampled rows, rich in hits. Any-hit rate of the full collection: about 2.2%.

SMILES	Platelet DG rel	CHT inh	CHT allo act	HIF activator	AI-2 QS mod	VLA-4 inh	CHT inh conf	HEK293 MPD ctr
O=C(Nc1cccc(S(=O)(=O)N2CCCCC2)c1)C1CC1	.	.	.	.	.	4	.	.
COCCN(C(=O)COC(=O)c1cc2ccccc2cc1O)c1c(N)n(Cc2ccccc2)c(=O)[nH]c1=O	6	i	i	0	22	20	.	.
Cc1ccc(CN(C)c2ccc(S(=O)(=O)N3CCCC3)cn2)cc1	.	.	.	.	.	1	.	.
CS(=O)(=O)c1ccc2nc(NC(=O)CN3C(=O)C4CC=CCC4C3=O)sc2c1 (stereo not drawn)	-2	i	i	0	2	14	.	.
COc1ccc(CCNC(=O)CN2C(=O)NC3(CCCCC3C)C2=O)cc1 (stereo not drawn)	.	.	.	.	.	-1	.	.
CC1(c2ccccc2)CC(C)(C)N2C(=O)C(=O)c3cccc1c32 (stereo not drawn)	2	-5.3*	i	-1	18	-13	i	i
NC1=NC2(CCCCCC2)n2c(nc3ccccc32)N1	1	-5.5*	i	0	20	7	15%*	i
Cc1cccc(C2c3[nH]c4ccccc4c3CCN2C(=O)c2cc3c([nH]c2=O)CCCC3)n1 (stereo not drawn)	24	-9.6*	i	-1	24	17	9.3%*	i
O=C(Nc1ccc(Cl)cc1)Nc1ccc(N2CCC(C(F)(F)F)CC2)nc1	2	-6.1*	i	0	24	0	i	i
CC1CN(CCOCCSc2ccc(Cl)cc2)CC(C)O1 (stereo not drawn)	1	i	i	0	11	27	.	.
O=C(Nc1sc2c(c1C(=O)O)CCCC2)c1ccc(Cl)cc1	-7	-6.3*	i	0	7	-10	53%*	i
Cc1cc(CN(C)C(=O)CC2C(=O)NCCN2Cc2ccc(-c3ccccc3)cc2)on1 (stereo not drawn)	-6	i	i	0	11	5	.	.
CCCOc1ccc(C(=O)NC(=S)NNC(=O)c2c(-c3ccccc3)noc2C)cc1	8	-12*	i	0	37	11	56%*	i
CCCCC(CC)C(=O)NCc1ccccc1OC (stereo not drawn)	-4	-5.6*	i	0	11	1	i	i
Cc1cc(C)c[n+](CC(=O)c2cc3ccccc3oc2=O)c1	-5	i	i	0	1	-16	.	.
Cn1c2c(c3ccccc31)CCN1CCC[C@]21c1ccccc1	-6	-5.1*	i	0	-2	6	i	i
CCN(C(=O)c1cc2c(=O)n3ccccc3nc2n1CCCOC)C1CCCCC1	-16	-5*	i	0	20	7	45%*	i
COc1cc(OC)c2c(-c3ccccc3)cc(=O)oc2c1C(CCN1CCN(c2ccccc2)CC1)c1ccc(N(C)C)cc1 (stereo not drawn)	4	i	i	0	40	.	.	.
c1ccc(Cn2ccnc2SCc2nnc(-c3ccccc3)o2)cc1	-10	-6.1*	i	1	26	7	63%*	i
Cc1cc(C)n2nc(SCc3nnc(SCc4ccccc4)s3)nc2n1	5	-6.1*	i	.	4	-1	i	i
O=C(c1cc(COc2cccc(C(F)(F)F)c2)on1)N1C[C@@H]2CCC[C@H]1C2	-8	i	i	3	18	5	.	.
O=C(Nc1ccc(F)cc1)Nc1ccccc1NS(=O)(=O)c1cccs1	1	-5.3*	i	0	8	4	i	i
CCn1c(SCC(=O)Nc2ccccc2C(=O)OC)nnc1-c1ccoc1C	2	-5.6*	i	0	21	7	i	i
O=C(NCCC1CCCCN1S(=O)(=O)c1cccs1)C(=O)NCc1ccccc1 (stereo not drawn)	-11	i	i	1	7	0	.	.
CCc1nn2c(NCCOC)cc(C)nc2c1-c1ccc(F)cc1	5	-5.1*	i	0	-2	4	48%*	i
SMILES	Platelet DG rel	CHT inh	CHT allo act	HIF activator	AI-2 QS mod	VLA-4 inh	CHT inh conf	HEK293 MPD ctr
O=C(NC12CC3CC(CC(C3)C1)C2)c1ccc(Br)o1	-3	i	i	0	31	12	.	.
CC(=O)N1c2ccc(S(=O)(=O)NCc3ccccc3Cl)cc2CC1C (stereo not drawn)	-2	-7*	i	0	6	23	61%*	i
Cc1ccc2c(CSc3nnc4ccccn34)cc(=O)oc2c1C	2	i	i	1	14	6	.	.
O=S(=O)(Nc1nc2ccccc2nc1Cl)c1cccc(C(F)(F)F)c1	4	-5.2*	i	1	15	-3	i	i
Cc1[nH]n(-c2cccc(Cl)c2)c(=O)c1-c1ccccc1	-1	-6.1*	i	0	22	0	68%*	i
O=C(Cn1c(=O)n(CCCCC(=O)NC2CCCC2)c(=O)c2ccccc21)NCCC1=CCCCC1	1	-7*	i	0	11	-6	i	i
CCOC(=O)[C@H]1[C@H]2COc3cc(OC)ccc3[C@@H]2N2C(=O)CN(Cc3ccc(OC)cc3)C(=O)[C@@]12C	.	.	.	.	.	0	.	.
O=c1oc2ccccc2cc1-c1nc2ccccc2o1	0	i	i	0	20	2	.	.
CCOC(=O)c1cnc2c(C(F)(F)F)cccc2c1N1CCN(C)CC1	-3	-10*	i	3	4	-9	30%*	3.3*
COC(=O)Cc1ccc(NC(=S)Nc2cccc(C)n2)cc1	-27	i	i	-42	30	-1	.	.
CCOc1ccccc1N1CC(C(=O)Nc2ccccc2N2CCCC2)CC1=O (stereo not drawn)	-2	i	i	-1	-3	-2	.	.
COc1ccc(-c2csc3ncnc(N4CCN(c5ccc(OC)cc5)CC4)c23)cc1	42	i	i	0	42	0	.	.
Cc1cnc(NC(=O)C(C)N2CCN(C)CC2)s1 (stereo not drawn)	5	i	i	0	-6	-3	.	.

Screening results (PubChem)
